Measured values reported in the supplement of paper PMC11732987, “Enantioselective OTUD7B fragment discovery through chemoproteomics screening and high-throughput optimisation” (Communications Chemistry, 2025).

Key:
Experiment in all cases: log2 ratio of Biotin-Ahx-Ub-VS probe labelling (fragment/DMSO); higher = less target engagement (more negative = stronger competition), active = hit call of the paper (q ≤ 0.05, log2 ratio ≤ -1)
Details in all cases: compound concentration: 200 uM; treatment time: 3 h
USP42 = target: T1, USP42 (UniProt Q9H9J4)
T1 sequence (whole entry): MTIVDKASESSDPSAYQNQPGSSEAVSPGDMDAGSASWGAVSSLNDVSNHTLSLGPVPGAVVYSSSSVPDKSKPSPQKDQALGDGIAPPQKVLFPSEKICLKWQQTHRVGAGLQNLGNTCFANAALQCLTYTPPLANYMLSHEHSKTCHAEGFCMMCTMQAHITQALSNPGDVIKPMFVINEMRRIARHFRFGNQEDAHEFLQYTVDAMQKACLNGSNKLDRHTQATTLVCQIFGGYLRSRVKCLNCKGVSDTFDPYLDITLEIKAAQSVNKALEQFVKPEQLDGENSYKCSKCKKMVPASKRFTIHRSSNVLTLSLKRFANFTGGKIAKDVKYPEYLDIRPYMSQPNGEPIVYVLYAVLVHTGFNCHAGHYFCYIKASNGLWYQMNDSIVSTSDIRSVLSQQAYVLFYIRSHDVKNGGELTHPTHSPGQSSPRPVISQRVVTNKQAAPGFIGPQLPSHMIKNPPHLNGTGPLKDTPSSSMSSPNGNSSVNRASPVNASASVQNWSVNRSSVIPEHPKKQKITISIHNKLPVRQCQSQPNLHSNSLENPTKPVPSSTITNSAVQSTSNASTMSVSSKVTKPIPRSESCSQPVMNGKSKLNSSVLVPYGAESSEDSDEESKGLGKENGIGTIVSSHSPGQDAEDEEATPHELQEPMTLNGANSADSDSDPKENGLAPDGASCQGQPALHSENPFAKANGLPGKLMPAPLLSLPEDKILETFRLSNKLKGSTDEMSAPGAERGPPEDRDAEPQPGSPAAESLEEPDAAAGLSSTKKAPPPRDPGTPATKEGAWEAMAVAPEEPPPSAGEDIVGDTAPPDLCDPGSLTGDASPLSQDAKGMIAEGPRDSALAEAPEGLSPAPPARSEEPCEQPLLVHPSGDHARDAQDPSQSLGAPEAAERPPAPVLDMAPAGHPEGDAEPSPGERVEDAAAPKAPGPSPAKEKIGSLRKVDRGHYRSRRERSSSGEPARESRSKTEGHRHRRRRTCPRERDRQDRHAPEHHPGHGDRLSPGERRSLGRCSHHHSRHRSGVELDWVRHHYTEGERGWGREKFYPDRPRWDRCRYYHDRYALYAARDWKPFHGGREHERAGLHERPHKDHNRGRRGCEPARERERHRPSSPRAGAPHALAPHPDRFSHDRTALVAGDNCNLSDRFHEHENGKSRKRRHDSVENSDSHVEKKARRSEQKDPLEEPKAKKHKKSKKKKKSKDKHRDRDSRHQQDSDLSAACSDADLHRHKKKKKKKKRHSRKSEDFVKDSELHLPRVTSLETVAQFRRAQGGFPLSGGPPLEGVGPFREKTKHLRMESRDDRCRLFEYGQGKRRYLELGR
Method in brief: (§1)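 HEK293T lysate (495 µg per sample, in Tris/CHAPS/IGEPAL buffer with protease inhibitors) was treated in triplicate with fragment at 200 µM or with DMSO for 3 h. It was then treated with Biotin-Ahx-Ub-VS (0.5 µM final) for 1 h. Labelled DUBs were NeutrAvidin-enriched, digested with LysC and trypsin, and run by diaPASEF LC-MS/MS. Spectronaut label-free quantities were global-median-normalised. Values are average log2 ratios fragment/DMSO by unpaired t-test, using proteins with ≥2 unique peptides.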

USP46 = USP46 (UniProt P62068)
Method in brief: as §1

USP47 = target: T2, USP47 (UniProt Q96K76)
T2 sequence (whole entry): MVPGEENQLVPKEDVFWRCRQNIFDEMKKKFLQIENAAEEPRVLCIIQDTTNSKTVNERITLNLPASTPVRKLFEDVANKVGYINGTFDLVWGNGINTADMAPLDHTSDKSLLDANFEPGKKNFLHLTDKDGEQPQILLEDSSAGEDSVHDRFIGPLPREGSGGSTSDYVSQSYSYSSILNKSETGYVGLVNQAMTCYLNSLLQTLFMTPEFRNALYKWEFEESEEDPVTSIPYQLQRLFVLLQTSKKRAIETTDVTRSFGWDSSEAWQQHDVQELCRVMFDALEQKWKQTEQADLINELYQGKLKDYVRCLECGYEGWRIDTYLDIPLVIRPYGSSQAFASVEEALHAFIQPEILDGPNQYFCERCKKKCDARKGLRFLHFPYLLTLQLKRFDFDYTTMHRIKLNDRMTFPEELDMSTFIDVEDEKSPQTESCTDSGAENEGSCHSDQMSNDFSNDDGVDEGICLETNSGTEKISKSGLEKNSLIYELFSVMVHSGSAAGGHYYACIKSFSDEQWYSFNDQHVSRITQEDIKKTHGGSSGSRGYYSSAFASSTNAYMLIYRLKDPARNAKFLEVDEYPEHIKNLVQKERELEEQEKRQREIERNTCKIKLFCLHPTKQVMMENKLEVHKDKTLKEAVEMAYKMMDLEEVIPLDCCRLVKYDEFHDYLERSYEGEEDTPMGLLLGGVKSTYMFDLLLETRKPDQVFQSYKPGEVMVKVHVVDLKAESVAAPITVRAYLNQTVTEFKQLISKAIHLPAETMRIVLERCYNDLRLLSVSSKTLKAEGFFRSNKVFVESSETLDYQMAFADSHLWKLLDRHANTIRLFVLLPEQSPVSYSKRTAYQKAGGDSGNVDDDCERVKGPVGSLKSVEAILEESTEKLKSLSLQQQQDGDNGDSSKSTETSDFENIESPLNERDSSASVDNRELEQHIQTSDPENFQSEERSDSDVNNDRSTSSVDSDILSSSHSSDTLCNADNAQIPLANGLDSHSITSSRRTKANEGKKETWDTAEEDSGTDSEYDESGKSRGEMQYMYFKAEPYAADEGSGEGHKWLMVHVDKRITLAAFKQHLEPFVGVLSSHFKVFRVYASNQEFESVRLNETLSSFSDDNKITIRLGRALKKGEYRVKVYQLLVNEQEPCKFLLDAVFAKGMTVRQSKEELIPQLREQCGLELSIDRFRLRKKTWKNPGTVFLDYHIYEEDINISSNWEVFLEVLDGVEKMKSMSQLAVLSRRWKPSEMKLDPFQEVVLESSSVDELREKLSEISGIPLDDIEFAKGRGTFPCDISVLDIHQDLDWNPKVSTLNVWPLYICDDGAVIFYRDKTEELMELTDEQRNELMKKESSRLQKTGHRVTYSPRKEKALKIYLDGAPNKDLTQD
Method in brief: as §1

USP48 = target: T3, USP48 (UniProt Q86UV5)
T3 sequence (whole entry): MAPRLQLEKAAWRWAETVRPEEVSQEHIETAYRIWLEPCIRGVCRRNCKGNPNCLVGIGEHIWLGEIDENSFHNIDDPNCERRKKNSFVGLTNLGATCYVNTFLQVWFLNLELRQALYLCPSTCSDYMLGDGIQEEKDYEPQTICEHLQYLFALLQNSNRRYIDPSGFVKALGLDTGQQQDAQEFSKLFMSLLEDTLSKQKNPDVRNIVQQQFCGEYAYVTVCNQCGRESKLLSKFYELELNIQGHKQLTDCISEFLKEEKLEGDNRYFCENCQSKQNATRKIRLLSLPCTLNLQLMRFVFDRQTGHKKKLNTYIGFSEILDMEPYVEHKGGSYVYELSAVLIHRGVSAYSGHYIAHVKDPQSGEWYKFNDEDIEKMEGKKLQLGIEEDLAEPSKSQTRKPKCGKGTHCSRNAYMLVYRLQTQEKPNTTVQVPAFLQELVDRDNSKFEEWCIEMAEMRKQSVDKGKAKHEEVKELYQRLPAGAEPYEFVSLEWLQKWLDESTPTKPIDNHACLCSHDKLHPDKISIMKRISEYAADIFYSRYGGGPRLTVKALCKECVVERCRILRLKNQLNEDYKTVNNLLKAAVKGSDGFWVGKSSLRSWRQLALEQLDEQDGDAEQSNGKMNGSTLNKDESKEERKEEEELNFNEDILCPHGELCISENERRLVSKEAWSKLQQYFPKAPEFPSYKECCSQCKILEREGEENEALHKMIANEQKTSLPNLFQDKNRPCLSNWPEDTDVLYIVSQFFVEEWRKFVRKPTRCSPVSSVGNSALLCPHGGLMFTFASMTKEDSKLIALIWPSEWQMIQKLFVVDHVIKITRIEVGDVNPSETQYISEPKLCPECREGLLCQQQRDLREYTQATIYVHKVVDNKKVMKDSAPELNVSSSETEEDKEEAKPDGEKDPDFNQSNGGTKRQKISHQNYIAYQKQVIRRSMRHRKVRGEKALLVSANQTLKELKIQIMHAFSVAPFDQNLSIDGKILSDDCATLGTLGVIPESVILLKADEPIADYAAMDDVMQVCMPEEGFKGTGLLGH
Method in brief: as §1

USP5 = target: T4, USP5 (UniProt P45974)
T4 sequence (whole entry): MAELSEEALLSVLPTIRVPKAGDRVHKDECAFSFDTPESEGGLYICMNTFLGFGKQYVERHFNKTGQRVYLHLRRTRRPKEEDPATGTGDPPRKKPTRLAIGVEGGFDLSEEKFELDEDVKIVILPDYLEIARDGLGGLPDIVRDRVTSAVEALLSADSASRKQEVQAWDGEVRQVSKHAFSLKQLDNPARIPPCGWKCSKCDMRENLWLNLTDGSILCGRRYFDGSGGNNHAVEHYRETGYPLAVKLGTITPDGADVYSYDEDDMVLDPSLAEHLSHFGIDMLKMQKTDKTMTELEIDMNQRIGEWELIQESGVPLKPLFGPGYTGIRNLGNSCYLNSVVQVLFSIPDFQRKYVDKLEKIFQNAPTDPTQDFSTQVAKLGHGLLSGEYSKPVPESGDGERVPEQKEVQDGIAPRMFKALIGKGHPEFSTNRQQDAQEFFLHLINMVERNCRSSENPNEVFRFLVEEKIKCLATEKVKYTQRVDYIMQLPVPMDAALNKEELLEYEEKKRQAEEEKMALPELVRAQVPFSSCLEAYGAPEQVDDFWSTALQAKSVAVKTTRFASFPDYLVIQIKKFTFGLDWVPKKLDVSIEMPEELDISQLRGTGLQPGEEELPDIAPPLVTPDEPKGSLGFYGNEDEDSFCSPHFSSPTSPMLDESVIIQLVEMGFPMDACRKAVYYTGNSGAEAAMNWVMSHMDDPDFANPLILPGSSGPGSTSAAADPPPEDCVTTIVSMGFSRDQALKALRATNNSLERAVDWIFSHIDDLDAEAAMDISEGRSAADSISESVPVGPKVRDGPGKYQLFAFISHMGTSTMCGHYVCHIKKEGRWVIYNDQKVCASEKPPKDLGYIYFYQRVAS
Method in brief: as §1

USP54 = USP54 (UniProt Q70EL1)
Method in brief: as §1

USP7 = USP7 (UniProt Q93009)
Method in brief: as §1

USP8 = target: T5, USP8 (UniProt P40818)
T5 sequence (whole entry): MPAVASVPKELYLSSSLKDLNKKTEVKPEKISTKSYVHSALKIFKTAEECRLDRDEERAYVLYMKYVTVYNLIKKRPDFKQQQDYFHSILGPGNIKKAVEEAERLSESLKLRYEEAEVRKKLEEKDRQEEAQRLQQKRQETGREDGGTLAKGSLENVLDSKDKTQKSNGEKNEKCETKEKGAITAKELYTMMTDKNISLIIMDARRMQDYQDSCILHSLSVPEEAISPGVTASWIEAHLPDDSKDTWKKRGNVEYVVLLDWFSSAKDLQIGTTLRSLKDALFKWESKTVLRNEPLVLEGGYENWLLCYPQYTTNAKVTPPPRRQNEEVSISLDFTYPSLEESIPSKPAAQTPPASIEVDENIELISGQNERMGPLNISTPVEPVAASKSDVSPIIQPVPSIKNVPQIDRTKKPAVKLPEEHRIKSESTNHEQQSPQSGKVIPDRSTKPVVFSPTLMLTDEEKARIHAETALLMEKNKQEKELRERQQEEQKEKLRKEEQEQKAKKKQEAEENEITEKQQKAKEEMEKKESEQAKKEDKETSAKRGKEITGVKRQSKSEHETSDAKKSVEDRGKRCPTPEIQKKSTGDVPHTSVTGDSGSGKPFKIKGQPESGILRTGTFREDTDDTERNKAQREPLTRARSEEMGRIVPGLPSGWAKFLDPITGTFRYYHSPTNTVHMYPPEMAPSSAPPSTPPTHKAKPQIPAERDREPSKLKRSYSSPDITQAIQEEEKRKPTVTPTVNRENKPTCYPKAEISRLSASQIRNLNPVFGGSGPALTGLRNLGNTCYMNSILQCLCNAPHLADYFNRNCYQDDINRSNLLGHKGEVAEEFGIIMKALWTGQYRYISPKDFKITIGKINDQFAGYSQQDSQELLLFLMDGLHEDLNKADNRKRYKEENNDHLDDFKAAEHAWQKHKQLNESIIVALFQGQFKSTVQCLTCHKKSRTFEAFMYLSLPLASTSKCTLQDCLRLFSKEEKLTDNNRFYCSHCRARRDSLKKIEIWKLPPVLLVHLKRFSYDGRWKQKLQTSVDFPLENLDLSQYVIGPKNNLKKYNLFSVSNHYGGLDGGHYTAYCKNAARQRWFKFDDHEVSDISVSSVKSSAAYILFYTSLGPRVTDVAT
Method in brief: as §1

USP9X = USP9X (UniProt Q93008)
Method in brief: as §1

UniProt O00487 = target: UniProt O00487
Method in brief: as §1

Measured: log2 ratio of Biotin-Ahx-Ub-VS probe labelling

UniProt O00487, sequence (O00487 whole entry): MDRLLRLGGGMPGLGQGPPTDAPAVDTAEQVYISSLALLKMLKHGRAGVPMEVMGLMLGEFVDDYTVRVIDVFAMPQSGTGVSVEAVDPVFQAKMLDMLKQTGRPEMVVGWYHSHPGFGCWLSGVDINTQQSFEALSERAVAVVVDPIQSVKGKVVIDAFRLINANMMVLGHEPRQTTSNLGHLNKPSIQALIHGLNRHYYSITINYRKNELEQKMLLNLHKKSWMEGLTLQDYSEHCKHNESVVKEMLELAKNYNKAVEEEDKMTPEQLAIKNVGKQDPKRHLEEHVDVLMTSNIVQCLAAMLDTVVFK
USP46, sequence (P62068 whole entry): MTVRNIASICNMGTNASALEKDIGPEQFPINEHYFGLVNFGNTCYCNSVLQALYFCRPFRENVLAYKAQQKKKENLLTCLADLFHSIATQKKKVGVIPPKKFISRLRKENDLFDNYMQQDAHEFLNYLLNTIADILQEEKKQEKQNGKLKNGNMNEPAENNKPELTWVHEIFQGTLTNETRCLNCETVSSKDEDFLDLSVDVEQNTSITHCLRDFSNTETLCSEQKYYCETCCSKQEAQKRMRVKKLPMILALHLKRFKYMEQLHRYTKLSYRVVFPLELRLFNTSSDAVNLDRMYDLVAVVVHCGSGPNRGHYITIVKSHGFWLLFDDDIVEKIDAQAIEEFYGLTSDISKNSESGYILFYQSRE
USP54, sequence (Q70EL1 whole entry): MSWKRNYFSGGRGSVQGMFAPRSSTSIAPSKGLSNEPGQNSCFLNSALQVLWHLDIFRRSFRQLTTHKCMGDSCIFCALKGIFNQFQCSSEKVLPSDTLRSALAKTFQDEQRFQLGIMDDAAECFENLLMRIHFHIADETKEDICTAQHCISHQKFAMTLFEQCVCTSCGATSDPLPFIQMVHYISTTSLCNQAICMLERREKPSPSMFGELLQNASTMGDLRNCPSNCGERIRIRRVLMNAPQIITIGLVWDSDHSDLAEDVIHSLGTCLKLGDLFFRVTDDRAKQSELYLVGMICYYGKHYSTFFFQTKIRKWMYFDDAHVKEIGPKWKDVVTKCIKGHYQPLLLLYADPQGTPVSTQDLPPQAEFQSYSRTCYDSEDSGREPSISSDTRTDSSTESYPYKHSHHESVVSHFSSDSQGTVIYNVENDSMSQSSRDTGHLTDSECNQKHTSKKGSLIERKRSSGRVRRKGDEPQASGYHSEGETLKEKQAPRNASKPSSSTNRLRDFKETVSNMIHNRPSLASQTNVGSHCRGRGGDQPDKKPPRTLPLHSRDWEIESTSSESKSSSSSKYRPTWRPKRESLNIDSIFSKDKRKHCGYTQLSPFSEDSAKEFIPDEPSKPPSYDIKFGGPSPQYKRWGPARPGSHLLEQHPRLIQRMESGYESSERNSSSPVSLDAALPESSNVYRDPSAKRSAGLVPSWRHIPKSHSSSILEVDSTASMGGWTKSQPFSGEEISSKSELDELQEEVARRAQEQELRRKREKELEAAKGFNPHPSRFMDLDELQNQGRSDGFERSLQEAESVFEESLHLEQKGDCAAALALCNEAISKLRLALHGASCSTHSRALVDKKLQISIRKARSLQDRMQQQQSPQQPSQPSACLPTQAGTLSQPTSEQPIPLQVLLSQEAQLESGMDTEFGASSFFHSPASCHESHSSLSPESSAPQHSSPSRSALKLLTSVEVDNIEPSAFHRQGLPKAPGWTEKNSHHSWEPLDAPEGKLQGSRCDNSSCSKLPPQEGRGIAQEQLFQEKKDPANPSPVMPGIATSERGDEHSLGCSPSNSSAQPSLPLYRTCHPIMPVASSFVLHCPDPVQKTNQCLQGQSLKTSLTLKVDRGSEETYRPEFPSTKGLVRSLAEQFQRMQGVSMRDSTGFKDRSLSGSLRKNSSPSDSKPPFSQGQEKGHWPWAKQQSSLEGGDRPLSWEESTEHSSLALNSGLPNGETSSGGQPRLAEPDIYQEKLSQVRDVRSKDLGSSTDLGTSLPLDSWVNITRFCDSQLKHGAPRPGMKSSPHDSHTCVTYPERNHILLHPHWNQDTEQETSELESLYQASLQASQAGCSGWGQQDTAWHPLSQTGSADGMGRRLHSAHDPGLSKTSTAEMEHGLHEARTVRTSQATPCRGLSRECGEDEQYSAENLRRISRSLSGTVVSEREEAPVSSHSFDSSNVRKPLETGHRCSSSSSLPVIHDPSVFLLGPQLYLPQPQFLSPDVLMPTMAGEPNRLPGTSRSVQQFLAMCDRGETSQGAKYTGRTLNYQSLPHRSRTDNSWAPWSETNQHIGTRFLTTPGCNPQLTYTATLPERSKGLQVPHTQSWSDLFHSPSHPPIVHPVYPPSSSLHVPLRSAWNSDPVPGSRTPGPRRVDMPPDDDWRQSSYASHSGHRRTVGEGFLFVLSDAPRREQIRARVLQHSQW
USP9X, sequence (Q93008 whole entry): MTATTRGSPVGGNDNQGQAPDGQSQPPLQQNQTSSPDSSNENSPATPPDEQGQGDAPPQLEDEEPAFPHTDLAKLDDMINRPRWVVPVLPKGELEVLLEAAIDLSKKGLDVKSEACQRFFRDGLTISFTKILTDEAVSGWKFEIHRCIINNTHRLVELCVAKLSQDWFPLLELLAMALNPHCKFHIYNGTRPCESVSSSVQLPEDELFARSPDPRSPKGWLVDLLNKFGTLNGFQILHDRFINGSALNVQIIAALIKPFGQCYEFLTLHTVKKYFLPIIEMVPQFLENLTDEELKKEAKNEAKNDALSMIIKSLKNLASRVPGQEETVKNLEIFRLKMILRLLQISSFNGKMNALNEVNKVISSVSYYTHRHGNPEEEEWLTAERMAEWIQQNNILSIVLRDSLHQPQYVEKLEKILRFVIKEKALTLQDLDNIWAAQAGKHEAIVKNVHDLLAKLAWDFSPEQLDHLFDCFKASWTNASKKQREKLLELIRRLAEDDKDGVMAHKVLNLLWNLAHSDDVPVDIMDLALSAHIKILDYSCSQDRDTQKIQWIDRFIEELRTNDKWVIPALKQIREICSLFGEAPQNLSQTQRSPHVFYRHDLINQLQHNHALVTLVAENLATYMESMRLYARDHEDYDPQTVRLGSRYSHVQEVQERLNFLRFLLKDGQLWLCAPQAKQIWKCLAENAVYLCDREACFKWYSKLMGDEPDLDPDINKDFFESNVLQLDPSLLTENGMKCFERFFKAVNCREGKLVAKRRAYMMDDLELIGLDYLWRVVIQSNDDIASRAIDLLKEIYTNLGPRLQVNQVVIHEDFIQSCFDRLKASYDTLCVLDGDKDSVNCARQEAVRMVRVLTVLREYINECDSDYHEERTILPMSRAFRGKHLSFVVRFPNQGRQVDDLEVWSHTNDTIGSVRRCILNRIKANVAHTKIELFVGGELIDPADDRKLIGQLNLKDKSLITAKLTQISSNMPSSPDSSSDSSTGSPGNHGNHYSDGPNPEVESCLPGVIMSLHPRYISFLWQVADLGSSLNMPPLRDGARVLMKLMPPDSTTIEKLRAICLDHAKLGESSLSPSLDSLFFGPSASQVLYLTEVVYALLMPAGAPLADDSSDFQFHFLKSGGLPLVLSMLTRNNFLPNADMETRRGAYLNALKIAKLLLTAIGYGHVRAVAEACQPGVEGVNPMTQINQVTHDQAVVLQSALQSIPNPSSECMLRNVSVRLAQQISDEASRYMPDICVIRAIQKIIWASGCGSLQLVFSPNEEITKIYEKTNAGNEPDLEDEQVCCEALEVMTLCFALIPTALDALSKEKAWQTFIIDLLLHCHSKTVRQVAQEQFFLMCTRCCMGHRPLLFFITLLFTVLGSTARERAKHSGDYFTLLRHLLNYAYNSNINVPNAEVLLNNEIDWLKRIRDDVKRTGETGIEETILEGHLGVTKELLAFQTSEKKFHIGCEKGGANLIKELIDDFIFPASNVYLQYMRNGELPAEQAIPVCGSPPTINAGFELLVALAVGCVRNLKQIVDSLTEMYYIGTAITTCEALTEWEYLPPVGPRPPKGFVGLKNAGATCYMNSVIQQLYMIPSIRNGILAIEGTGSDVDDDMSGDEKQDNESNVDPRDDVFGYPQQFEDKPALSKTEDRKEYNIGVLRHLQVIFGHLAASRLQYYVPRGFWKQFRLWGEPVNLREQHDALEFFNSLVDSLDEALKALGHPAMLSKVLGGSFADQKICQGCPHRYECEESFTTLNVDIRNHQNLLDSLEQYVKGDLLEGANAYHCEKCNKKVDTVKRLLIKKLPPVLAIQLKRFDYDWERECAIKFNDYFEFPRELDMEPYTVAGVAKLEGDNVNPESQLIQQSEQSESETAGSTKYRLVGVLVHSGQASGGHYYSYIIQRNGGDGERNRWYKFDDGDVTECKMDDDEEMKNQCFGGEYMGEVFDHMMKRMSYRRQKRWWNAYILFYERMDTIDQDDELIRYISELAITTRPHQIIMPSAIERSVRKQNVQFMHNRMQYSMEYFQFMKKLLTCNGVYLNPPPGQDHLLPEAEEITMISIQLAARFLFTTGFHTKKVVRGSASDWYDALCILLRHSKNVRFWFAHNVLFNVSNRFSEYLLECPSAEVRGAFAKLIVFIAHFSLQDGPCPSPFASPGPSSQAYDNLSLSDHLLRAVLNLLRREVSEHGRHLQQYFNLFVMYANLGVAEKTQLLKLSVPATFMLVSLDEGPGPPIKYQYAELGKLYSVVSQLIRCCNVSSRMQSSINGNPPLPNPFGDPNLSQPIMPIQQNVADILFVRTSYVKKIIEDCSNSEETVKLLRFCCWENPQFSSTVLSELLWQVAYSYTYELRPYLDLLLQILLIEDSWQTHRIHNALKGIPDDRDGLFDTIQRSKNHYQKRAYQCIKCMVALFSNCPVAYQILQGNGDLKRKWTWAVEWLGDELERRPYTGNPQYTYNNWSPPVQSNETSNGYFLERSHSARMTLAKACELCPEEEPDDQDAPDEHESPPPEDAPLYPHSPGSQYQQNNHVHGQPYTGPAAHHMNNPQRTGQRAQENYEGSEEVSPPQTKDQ

Cc1cccc(NC(=O)CCl)c1C
inactive: USP42 0.0545 | USP46 -0.22 | USP47 -0.266 | USP48 -0.0682 | USP5 -0.738 | USP54 -0.507 | USP7 -0.293 | USP8 -0.346 | USP9X -0.185 | UniProt O00487 -0.182
